Reference: the supplement of paper PMC10849652
The full data set covers some 7,900 targets. This sample favours those with a hit. About 0.6% of all pairs of compound and target were hits. Values without a mark were called inactive.

Assays:
Test in all cases: log2 fold change, soluble protein after heating vs DMSO (PISA); higher = thermal stabilisation; K562 cells, 10 uM, 30 min; active = over 0.2 and 3.5 SD of the protein, either way, in both replicates (recomputed)
erlotinib = compound: C#Cc1cccc(Nc2ncnc3cc(OCCOC)c(OCCOC)cc23)c1 [erlotinib]
Method in brief: (§1)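 Quantification of soluble protein used TMTpro 16plex LC-MS/MS, with channel sums equalised. Samples were the supernatant after 21,000xg for 90 min of pooled aliquots from K562 cells (2×10^6 cells/mL) treated with 10 μM compound for 30 min, heated for 3 min over 48°C-58°C, and extracted in PBS with 0.5% NP-40 at 4°C. Values, from duplicates, describe thermal stability against control samples on a log2 fold-change scale.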

[1] = compound: C/C(=N\NC(=O)C1=CC(=CC=C1)S(=O)(=O)N2CCOCC2)/C3=C(C=CC(=C3)Cl)O
Method in brief: as §1

[2] = compound: C1=CC(=C(C=C1Cl)C2=NC3=NC=CN=C3C(=N2)NC4=CC=NC=C4)F
Method in brief: as §1

[3] = compound: C1=CC(=CC=C1C2=NC3=C(N2)C=C(C=C3)C(=O)N)OC4=CC=C(C=C4)Cl
Method in brief: as §1

[4] = compound: C1=CC2=C(C=CC(=C2)/C=C\3/C(=O)NC(=NCC4=CC=CS4)S3)N=C1
Method in brief: as §1

[5] = compound: C1=CC2=NC=CN=C2C=C1/C=C/3\C(=O)NC(=O)S3
Method in brief: as §1

[6] = compound: C1=CC=C(C=C1)C2=NC(=C(N2)C3=CC=NC=C3)C4=CC(=C(C=C4)Cl)O
Method in brief: as §1

[7] = compound: C1=CC=C2C(=C1)C3=NNC4=CC=CC(=C43)C2=O
Method in brief: as §1

[8] = compound: C1CCN(C1)C(=O)NC2=CC=CC(=C2)NC3=NC=C(C(=N3)NCCC4=CN=CN4)Br
Method in brief: as §1

[9] = compound: C1CN(CCC1(CC2=CC=C(C=C2)Cl)N)C3=NC=NC4=C3C=CN4
Method in brief: as §1

IRAK-1-4 Inhibitor I = compound: C1COCCN1CCN2C3=CC=CC=C3N=C2NC(=O)C4=CC(=CC=C4)[N+](=O)[O-] [IRAK-1-4 Inhibitor I]
Method in brief: as §1

ibrutinib = compound: C=CC(=O)N1CCC[C@@H](n2nc(-c3ccc(Oc4ccccc4)cc3)c3c(N)ncnc32)C1 [ibrutinib]
Method in brief: as §1

[10] = compound: CC(=O)c1cnc2ccc(-c3cc(Cl)c(O)c(Cl)c3)nc2c1N[C@H]1CC[C@H](CN(C)C)CC1
Method in brief: as §1

ralimetinib = compound: CC(C)(C)Cn1c(N)nc2ccc(-c3[nH]c(C(C)(C)C)nc3-c3ccc(F)cc3)nc21 [ralimetinib]
Method in brief: as §1

[11] = compound: CC(C)(O)CC(=O)NCCn1ccc2ncnc(Nc3ccc(Oc4cccc(C(F)(F)F)c4)c(Cl)c3)c21
Method in brief: as §1

[12] = compound: CC(C)C1=C2N=C(C=C(N2N=C1)NCC3=CC=CC=C3)NCCCCCCN
Method in brief: as §1

[13] = compound: CC(C)C[C@@H](C=O)NC(=O)[C@H](CC(C)C)NC(=O)[C@H](CC(C)C)NC(=O)OCc1ccccc1
Method in brief: as §1

pinometostat = compound: CC(C)N(C[C@H]1O[C@@H](n2cnc3c(N)ncnc32)[C@H](O)[C@@H]1O)[C@H]1C[C@@H](CCc2nc3cc(C(C)(C)C)ccc3[nH]2)C1 [pinometostat]
Method in brief: as §1

[14] = compound: CC1=C(C(CC(=O)N1)C2=CC=C(C=C2)C(F)(F)F)C(=O)NC3=C(C=C4C(=C3)C=NN4)F
Method in brief: as §1

[15] = compound: CC1=C(C2=C(C=C1)C(=O)C3=CC=CC=C3N2CCCN)C
Method in brief: as §1

Chain of UniProt O60333 (O60333 whole entry, looked up): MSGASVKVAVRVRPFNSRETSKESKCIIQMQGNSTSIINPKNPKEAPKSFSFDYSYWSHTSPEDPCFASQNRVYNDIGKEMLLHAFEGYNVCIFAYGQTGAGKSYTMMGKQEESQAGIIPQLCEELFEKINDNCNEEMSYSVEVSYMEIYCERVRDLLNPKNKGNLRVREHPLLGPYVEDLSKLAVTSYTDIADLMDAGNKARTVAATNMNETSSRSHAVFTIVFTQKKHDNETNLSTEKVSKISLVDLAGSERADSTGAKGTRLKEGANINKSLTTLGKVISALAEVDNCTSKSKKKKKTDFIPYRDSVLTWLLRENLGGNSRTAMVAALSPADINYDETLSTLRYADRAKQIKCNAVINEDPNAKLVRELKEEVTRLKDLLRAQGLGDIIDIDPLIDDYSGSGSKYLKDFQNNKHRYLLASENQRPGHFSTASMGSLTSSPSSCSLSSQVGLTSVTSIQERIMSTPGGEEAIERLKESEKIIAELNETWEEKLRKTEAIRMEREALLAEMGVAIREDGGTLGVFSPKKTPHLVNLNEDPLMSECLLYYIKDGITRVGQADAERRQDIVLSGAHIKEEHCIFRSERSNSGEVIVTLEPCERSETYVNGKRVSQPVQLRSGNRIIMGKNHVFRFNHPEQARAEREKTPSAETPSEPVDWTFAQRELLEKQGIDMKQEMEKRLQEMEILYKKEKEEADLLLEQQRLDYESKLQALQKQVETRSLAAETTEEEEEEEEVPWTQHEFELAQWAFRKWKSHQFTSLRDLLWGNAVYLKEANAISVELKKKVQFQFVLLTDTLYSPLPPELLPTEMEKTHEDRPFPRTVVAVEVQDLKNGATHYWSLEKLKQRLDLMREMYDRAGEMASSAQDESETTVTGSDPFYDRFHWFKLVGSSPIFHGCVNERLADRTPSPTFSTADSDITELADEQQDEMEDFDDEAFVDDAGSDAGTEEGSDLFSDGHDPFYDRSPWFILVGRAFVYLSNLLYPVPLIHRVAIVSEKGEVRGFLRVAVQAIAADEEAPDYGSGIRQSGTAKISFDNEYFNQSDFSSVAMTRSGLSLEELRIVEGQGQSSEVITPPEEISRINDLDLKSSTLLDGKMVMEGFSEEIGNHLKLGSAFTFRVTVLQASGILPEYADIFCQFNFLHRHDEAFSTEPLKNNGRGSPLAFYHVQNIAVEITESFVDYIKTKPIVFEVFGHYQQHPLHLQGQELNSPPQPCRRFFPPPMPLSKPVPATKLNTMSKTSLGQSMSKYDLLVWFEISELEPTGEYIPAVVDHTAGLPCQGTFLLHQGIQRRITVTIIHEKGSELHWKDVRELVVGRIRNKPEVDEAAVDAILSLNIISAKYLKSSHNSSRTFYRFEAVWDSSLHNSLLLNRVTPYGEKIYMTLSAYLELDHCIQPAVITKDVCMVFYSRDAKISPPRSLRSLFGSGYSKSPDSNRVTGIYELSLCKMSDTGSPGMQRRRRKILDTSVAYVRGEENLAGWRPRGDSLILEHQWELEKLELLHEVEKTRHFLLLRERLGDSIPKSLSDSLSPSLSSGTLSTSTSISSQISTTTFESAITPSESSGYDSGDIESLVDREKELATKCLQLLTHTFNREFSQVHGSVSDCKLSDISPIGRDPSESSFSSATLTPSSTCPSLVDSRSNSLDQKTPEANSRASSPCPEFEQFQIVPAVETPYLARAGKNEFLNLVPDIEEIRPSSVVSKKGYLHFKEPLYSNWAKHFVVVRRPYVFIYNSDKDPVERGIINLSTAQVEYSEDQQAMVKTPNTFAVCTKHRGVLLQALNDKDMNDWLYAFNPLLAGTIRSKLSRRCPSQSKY
Chain of UniProt Q9H6K1 (Q9H6K1 whole entry, looked up): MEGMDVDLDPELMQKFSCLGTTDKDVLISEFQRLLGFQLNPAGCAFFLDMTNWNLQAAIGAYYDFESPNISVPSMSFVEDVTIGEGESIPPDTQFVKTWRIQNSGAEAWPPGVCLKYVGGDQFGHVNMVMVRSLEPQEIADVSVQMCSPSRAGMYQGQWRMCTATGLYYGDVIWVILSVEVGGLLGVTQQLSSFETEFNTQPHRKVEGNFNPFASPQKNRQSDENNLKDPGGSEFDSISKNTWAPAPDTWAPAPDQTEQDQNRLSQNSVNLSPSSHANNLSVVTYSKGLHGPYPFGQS
Chain of UniProt Q9Y496 (Q9Y496 whole entry, looked up): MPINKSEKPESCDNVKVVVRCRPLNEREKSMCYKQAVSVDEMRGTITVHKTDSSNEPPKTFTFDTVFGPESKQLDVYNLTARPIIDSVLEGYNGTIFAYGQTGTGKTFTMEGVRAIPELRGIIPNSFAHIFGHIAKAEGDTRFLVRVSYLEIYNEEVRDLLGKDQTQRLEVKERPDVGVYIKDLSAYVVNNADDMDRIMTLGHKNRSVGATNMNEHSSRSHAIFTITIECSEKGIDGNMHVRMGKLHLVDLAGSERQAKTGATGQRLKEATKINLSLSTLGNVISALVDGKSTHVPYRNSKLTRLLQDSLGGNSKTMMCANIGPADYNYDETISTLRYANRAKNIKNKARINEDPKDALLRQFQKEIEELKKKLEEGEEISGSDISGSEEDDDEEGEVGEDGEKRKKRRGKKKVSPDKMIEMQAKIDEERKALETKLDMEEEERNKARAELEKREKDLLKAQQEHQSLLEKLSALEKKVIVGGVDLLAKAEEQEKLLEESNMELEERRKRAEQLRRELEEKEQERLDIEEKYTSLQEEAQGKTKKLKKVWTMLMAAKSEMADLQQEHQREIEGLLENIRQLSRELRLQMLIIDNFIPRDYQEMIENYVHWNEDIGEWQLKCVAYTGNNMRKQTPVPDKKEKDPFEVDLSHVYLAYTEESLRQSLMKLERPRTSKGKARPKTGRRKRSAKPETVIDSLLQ
Chain of UniProt Q9Y383 (Q9Y383 whole entry, looked up): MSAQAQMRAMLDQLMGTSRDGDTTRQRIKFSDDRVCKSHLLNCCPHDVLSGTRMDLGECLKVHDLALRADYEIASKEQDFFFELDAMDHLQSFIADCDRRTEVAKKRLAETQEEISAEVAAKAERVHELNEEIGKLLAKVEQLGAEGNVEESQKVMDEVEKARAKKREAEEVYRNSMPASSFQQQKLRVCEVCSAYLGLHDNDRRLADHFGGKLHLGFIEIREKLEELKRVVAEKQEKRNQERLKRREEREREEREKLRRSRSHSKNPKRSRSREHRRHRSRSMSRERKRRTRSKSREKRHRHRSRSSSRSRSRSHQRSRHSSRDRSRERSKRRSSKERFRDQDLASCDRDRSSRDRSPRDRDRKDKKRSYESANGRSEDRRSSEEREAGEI
Chain of UniProt Q7Z4S6 (Q7Z4S6 whole entry, looked up): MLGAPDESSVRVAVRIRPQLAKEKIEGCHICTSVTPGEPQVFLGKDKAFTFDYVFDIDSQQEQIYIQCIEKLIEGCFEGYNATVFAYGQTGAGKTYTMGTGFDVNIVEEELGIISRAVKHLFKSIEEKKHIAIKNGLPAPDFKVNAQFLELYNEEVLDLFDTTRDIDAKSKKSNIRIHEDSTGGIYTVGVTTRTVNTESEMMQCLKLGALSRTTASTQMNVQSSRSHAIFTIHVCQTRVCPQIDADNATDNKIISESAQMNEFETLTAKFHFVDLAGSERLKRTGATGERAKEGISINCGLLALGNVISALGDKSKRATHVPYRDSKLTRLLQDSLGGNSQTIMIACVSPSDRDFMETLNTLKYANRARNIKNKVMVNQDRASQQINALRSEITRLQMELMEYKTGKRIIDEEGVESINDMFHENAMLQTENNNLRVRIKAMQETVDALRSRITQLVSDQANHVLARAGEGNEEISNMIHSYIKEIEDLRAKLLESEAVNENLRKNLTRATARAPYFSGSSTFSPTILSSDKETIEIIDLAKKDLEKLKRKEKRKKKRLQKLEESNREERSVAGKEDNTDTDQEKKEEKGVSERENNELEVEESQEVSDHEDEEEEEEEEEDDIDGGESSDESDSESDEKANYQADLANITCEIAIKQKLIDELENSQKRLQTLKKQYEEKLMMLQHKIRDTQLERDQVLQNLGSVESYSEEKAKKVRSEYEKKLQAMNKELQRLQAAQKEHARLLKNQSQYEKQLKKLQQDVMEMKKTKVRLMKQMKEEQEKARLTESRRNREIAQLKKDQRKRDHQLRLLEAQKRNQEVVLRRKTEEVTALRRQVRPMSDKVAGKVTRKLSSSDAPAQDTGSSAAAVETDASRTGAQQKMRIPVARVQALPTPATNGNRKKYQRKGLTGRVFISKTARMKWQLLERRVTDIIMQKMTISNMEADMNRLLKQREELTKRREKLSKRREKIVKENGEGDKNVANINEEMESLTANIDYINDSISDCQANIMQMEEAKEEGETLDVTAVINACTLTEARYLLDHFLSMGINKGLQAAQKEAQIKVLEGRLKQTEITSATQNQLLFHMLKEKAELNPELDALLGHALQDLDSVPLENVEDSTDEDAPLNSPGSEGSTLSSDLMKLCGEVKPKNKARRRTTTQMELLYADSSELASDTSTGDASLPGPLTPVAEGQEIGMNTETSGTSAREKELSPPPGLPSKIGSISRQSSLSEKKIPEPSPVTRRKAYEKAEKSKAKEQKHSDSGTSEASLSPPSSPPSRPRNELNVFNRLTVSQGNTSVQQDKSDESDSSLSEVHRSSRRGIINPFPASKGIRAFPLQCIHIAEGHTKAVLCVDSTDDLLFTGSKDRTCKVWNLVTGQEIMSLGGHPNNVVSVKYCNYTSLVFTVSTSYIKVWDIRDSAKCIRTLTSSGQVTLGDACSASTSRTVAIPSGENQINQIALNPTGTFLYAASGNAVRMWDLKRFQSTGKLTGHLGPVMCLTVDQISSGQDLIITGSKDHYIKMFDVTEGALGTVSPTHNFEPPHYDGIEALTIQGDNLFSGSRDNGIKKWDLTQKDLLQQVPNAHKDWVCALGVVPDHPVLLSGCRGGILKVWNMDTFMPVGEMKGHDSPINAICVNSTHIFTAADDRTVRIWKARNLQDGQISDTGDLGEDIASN

Row | Target | log2 fold change (erlotinib) | log2 fold change [1] | log2 fold change [2] | log2 fold change [3] | log2 fold change [4] | log2 fold change [5] | log2 fold change [6] | log2 fold change [7] | log2 fold change [8] | log2 fold change [9] | log2 fold change (IRAK-1-4 Inhibitor I) | log2 fold change (ibrutinib) | log2 fold change [10] | log2 fold change (ralimetinib) | log2 fold change [11] | log2 fold change [12] | log2 fold change [13] | log2 fold change (pinometostat) | log2 fold change [14] | log2 fold change [15]
1 | KIF1B isoform 4 (UniProt O60333) | 0.031 | 0.095 | 0.042 | -0.059 | 0.002 | 0.018 | -0.092 | 0.078 | -0.02 | -0.091 | -0.004 | -0.017 | 0 | -0.029 | -0.063 | 0.002 | 0.002 | 0.061 | -0.057 | -0.024
2 | LUC7L2 (UniProt Q9Y383) | -0.001 | 0.122 | 0.013 | 0.098 | -0.218 | -0.031 | 0.008 | -0.143 | -0.03 | -0.072 | -0.207 | -0.026 | -0.646 (active) | 0.111 | 0.031 | -0.134 | -0.04 | -0.048 | 0.009 | -0.037
3 | MFN1 (UniProt Q8IWA4) | -0.002 | -0.026 | 0.042 | 0.001 | 0.07 | 0.347 | -0.016 | -0.015 | 0.025 | -0.039 | 0.057 | -0.009 | -0.047 | -0.027 | -0.043 | -0.607 (active) | 0.078 | 0.018 | 0.015 | 0.098
4 | KIF3A (UniProt Q9Y496) | -0.222 | -0.06 | -0.069 | -0.122 | -0.049 | 0.034 | -0.062 | -0.025 | -0.011 | -0.067 | 0.04 | -0.016 | 0.034 | 0.085 | -0.151 | -0.336 | -0.065 | 0.051 | 0.087 | -0.081
5 | LEO1 (UniProt Q8WVC0) | 0.132 | 0.108 | 0.194 | -0.079 | -0.006 | 0.007 | -0.035 | -0.039 | -0.076 | -0.045 | 0.134 | 0.026 | -0.027 | -0.031 | -0.044 | -0.016 | 0.068 | 0.019 | 0.019 | -0.394 (active)
6 | ILRUN (UniProt Q9H6K1) | -0.009 | 0.069 | -0.033 | 0.027 | 0.075 | 0.043 | -0.06 | -0.063 | 0.028 | 0.041 | 0.031 | 0.044 | -0.011 | -0.004 | -0.035 | -0.148 | 0.027 | -0.06 | 0.031 | -0.055
7 | IKZF1 (UniProt Q13422) | -0.005 | -0.018 | -0.008 | 0.002 | -0.015 | 0.019 | -0.069 | 0.144 | 0.051 | 0 | -0.017 | 0.041 | -0.069 | -0.036 | -0.015 | -0.016 | 0.011 | 0.01 | 0.02 | 0.275
8 | KIF21A isoform 4 (UniProt Q7Z4S6) | 0.017 | 0.056 | -0.043 | -0.016 | -0.023 | 0.006 | -0.075 | -0.065 | -0.144 | -0.233 | -0.025 | -0.053 | -0.054 | 0.035 | -0.062 | -0.009 | 0.084 | 0.144 | 0.01 | 0.096
